Hits are enriched below; roughly 4% of the tested compounds scored in any of these assays.
Beta apoptosis: beta cell apoptosis inhibition. INS-1E cytokine-induced death, ATP luminescence, 48 h; percent of positive-control rescue, neutral wells zero. protection from apoptosis, % (test concentration not listed). 0.8% of 300,000 active. AID 435005;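 active = Every replicate reaches about 75%, or at least half do and their mean reaches it too, limit read from the data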;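 note: higher means more ATP so stronger rescue from cytokine killing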
Gli-Sufu antag: Gli-Sufu pathway antagonism; Sufu-KO-LIGHT fibroblasts, Gli luciferase reporter luminescence; inhibition, % at 5 µM; 0.74% of 340,000 active;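 active = inhibition above about 55%, limit read from the data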
Mdm2-MdmX inh: disrupts the human Mdm2-MdmX interaction; 3% of 330,000 active; inhibition, % at 8 µM; O15151+Q00987; SaOS-2 split-luciferase Mdm2/MdmX complementation, luminescence;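 active = inhibition of at least 50% at 8 µM in the primary screen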
CSC inhib: blocks cancer stem cells | inhibition, % at 7.5 µM | 1.1% of 300,000 active | cancer stem cell-like cells viability, luminescence; in the data active = inhibition above about 75%; tested in HMLE shEcad cells
PAX8 reporter: inhibitors of PAX8 transcriptional activity in RMG-I cells | 1.2% of 360,000 active | inhibition, % at 12.6 µM | RMG-I TPO-luciferase reporter, SteadyGlo, 24 h;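 active = mean replicate inhibition at least 60% with every replicate also reaching 60%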;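 note: luciferase light reporting Pax8 driven TPO promoter activity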
Shn3 inh set2: reduces Shn3 3'UTR luciferase signal in osteoblasts. Clone20 osteoblast Shn3 3'UTR firefly luciferase, 24 h. inhibition, % at 12.5 µM. 0.52% of 360,000 active. AID 588674;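 active = mean inhibition of at least 75% with every replicate also reaching 75%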
Mdm2-MdmX conf: confirmation of human Mdm2/MdmX interaction inhibitors; Mdm2-MdmX binding, luminescent assay; inhibition, % at 8 µM; 55% of 10,000 active; shares compounds with Mdm2-MdmX inh; in the data active = inhibition above about 40%
FLuc counter: counter-screen for Mdm2/MdmX inhibitors: full-length luciferase; shares compounds with Mdm2-MdmX inh; SaOS-2 full-length luciferase counterscreen, luminescence; inhibition, % at 8 µM; 77% of 6,200 active; AID 504607;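 active = mean inhibition at 8 µM reaching about 37%, which flags the compound as non-specific, limit read from the data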;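 note: p53-null SaOS-2 cells with luciferase driven by a doxycycline-inducible promoter; compound on cells about two nights before reading with doxycycline added after day one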
Numbers stand for hits; n = inactive; x = no result given.

SMILES	Beta apoptosis	Gli-Sufu antag	Mdm2-MdmX inh	CSC inhib	PAX8 reporter	Shn3 inh set2	Mdm2-MdmX conf	FLuc counter
Cc1cc(C(=O)Nc2nc(-c3ccccn3)cs2)ccc1[N+](=O)[O-]	n	n	63	n	n	n	64	40
CCc1ccc(CCC(=O)Nc2ncc(Cc3ccccc3Cl)s2)o1	n	n	66.4	81.5	n	n	51.3	79.6
CC(OC(=O)/C=C/c1ccc2ccccc2n1)C(=O)Nc1ccc(S(N)(=O)=O)cc1 (stereo not given)	n	n	72.4	n	n	n	49.1	66.3
Cc1cc(NC(=O)CCCN2C(=O)/C(=C/c3ccccc3Cl)SC2=S)no1	n	n	68	n	n	n	43	58
COc1ccc(S(=O)(=O)N(C)C[C@@H]2Oc3c(NS(=O)(=O)c4cn(C)cn4)cccc3C(=O)N([C@H](C)CO)C[C@@H]2C)cc1	x	x	x	x	n	x	x	x
O=C(c1cccnc1)N1C[C@H]2[C@@H](c3ccccc31)[C@H](CO)N2C(=O)Nc1ccc(F)cc1	x	x	x	x	n	x	x	x
Cc1cc(-n2c(SCC(=O)Nc3ccc(Br)cc3)nc3n[nH]c(C)c3c2=N)ccc1Cl	n	n	85.9	n	n	n	43.0	63.9
O=C(N/N=C/c1c[nH]c2ccccc12)c1cc(-c2cccc3ccccc23)n[nH]1	n	n	58.4	n	n	n	n	x
COc1ccccc1Nc1nc(NCC(C)C)nc(N)c1[N+](=O)[O-]	x	n	62	n	n	n	47	59
COc1ccc(Sc2ccccc2CN(C)C)cc1OC	n	n	n	x	x	n	x	x
CCCCCCN(C(=O)CCCCCN1C(=O)NC(c2ccc(-c3ccccc3)cc2)C(C(=O)OCc2ccccc2)=C1C)C(C(=O)NCCCC)c1ccc(OCC(=O)OC)cc1 (stereo not given)	n	x	n	n	x	x	x	x
O=[N+]([O-])c1c(Nc2ccccc2O)ccc2nonc12	n	n	n	n	n	n	x	x
O=C(c1ccc(S(=O)(=O)c2ccccc2Cl)c([N+](=O)[O-])c1)N1CCCCCC1	n	n	50.5	n	n	n	n	x
Cc1ccc(C)c(Sc2ccc(NC(=O)CCl)cc2)c1	n	n	67	n	n	x	n	x
C[C@@H](C(=O)Nc1nc(-c2ccccn2)cs1)N1C(=O)C2CCCCC2C1=O (stereo not given in full)	n	n	n	n	x	x	x	x
O=C(Cc1ccccn1)NCC[C@H]1CC[C@@H](NC(=O)CN2CCOCC2)[C@H](CO)O1	x	x	x	x	n	x	x	x
COc1ccc(S(=O)(=O)N(C)C[C@H]2Oc3c(NS(=O)(=O)c4ccc(Cl)cc4)cccc3C(=O)N([C@H](C)CO)C[C@H]2C)cc1	x	x	x	x	n	x	x	x
Cc1ccc(CN(C(=O)Cc2cccs2)C(C(=O)NC2CCCC2)c2ccncc2)cc1 (stereo not given)	n	n	n	n	n	n	x	x
COc1cccc(NC(=O)N2C[C@@H](O)COC[C@@H]3O[C@H](CC(=O)NC4Cc5ccccc5C4)CC[C@H]32)c1	x	x	x	x	n	x	x	x
Cc1c(C(=O)NCc2ccc3c(c2)OCO3)oc2ccc(Br)cc12	n	n	73	n	x	n	n	x
CC1(C)CC2CC(C)(CN2C(=O)c2cc(-c3ccccc3O)on2)C1 (stereo not given)	n	n	64	n	n	n	n	67
C[C@H](CO)N1C[C@H](C)[C@@H](CN(C)C(=O)Nc2ccc(C(F)(F)F)cc2)Oc2ccc(NC(=O)Nc3ccc(C(F)(F)F)cc3)cc2C1=O	n	n	64.6	x	n	n	n	x
O=C(N[C@H]1CC[C@H](CC(=O)N2CCCCC2)O[C@@H]1CO)c1ccccn1	x	x	x	x	n	x	x	x
Cc1cccn2c(=O)c3cc(C(=O)NCCc4ccccc4)c(=N)n(Cc4ccco4)c3nc12	n	n	100.5	n	n	n	92.2	n
Cc1ccc(NC(=O)CN2C(=O)S/C(=C\c3ccccn3)C2=O)cc1C	n	n	68.2	n	n	n	n	x
C/C(=N/NC(=O)c1nnn(-c2nonc2N)c1COc1ccccc1)c1ccccc1Cl	n	n	n	n	n	n	x	x
Cc1ccc2c(C)c(C(=O)Nc3ccc(S(N)(=O)=O)cc3)oc2c1C	n	n	n	n	n	n	x	x
O=C(c1[nH]ncc1-c1cccc(Br)c1)C1CO1 (stereo not given)	n	n	50.9	n	n	n	43.5	50.8

Source: PubChem
